In one assay the test system is CRL-7250. Briefly: Cytotoxic Profiling of Annotated Libraries Using Quantitative High-Throughput Screening (AID 1296008). Note: nearly all actives have a fitted effect of over 60% in size. Note: potency is the fitted concentration of half-maximal effect. The conditions noted are these: Five cell lines viability, CellTiter-Glo ATP luminescence, 48-72 h; max response: stronger effect = lower value. The essentials: (§1)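 Cells exposed to compounds for 48 or 72 hr at 37 degrees Celsius. Viability read as ATP-coupled luminescence with CellTiter-Glo after 10 min at room temperature.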
In general terms: ATP-based viability assays read luminescence as a measure of living cells.

For a further assay, the system named is HEK293. The assay is described as above. The conditions noted are these: Five cell lines viability, CellTiter-Glo ATP luminescence, 48-72 h; max response: stronger effect = lower value. The method, boiled down: as §1
The next assay relates to HaCat. The assay is described as above. As to conditions: Five cell lines viability, CellTiter-Glo ATP luminescence, 48-72 h; max response: stronger effect = lower value. The method, boiled down:
as §1

The subject of a further assay is KB-3-1. The description is as above. As to conditions: Five cell lines viability, CellTiter-Glo ATP luminescence, 48-72 h; max response: stronger effect = lower value. The essentials:
as §1

The test system of assay [1] is NIH3T3. The assay is described as above. The conditions noted are these: Five cell lines viability, CellTiter-Glo ATP luminescence, 48-72 h; max response: stronger effect = lower value. The method, boiled down: as §1
In the next assay the test system is C33A. Briefly: Primary qHTS to identify gynecologic anti-cancer compounds using libraries of approved drugs and bioactive compounds (AID 1345084). Note: nearly all actives have a fitted effect of over 55% in size. As to conditions: Gynecologic cancer cell panel viability, ATPlite luminescence, 48 h; series mostly up to 57.5 µM. The essentials:
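ATP-based viability (ATPlite), 1,000 cells/well, 16 h pre-incubation, 48 h compound at 37 C, 5% CO2, 15 min RT before read.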

For a further assay, the system named is HEK293T. Briefly: qHTS assay to identify novel small-molecules to repurpose for Merkel cell carcinoma treatment (AID 1296009). Note: nearly all actives have a fitted effect of over 60% in size. The conditions noted are these: MCC and control cell lines, CellTiter-Glo viability, 72 h; series mostly up to 44.8 µM. The method, boiled down:
(§2)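 Cells were incubated with compound for 72 hr at 37 degree celsius before CellTiter-Glo addition. Luminescence was normalized with no-cell wells as full cytotoxicity and DMSO as baseline.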
On the technique in general: In qHTS, concentration-response curves come from the screen itself.

The next assay deals with MCC-13. Described as above. As to conditions: MCC and control cell lines, CellTiter-Glo viability, 72 h; series mostly up to 46 µM. The essentials:
as §2

Another assay has as its system MCC-26. Described as above. As to conditions: MCC and control cell lines, CellTiter-Glo viability, 72 h; series mostly up to 46 µM. The essentials: as §2
The next assay has as its system MKL-1. The description is as above. As to conditions: MCC and control cell lines, CellTiter-Glo viability, 72 h; series mostly up to 46 µM. The essentials:
as §2

The next assay relates to MKL-2. The assay is described as above. As to conditions: MCC and control cell lines, CellTiter-Glo viability, 72 h; series mostly up to 46 µM. The essentials:
as §2

The subject of a further assay is UISO. Described as above. The conditions noted are these: MCC and control cell lines, CellTiter-Glo viability, 72 h; series mostly up to 46 µM. The essentials:
as §2

The next assay relates to WaGa. The description is as above. As to conditions: MCC and control cell lines, CellTiter-Glo viability, 72 h; series mostly up to 46 µM. The method, boiled down: as §2
In assay [2] the test system is NIH3T3. The description is as above. The conditions noted are these: MCC and control cell lines, CellTiter-Glo viability, 72 h; at 44.8 µM (top of the series) unless noted. The method, boiled down: as §2

Among the data in PubChem BioAssay (NCATS) are max response, Potency and outcome values, retold here.

Several values for one entry are separate records, joined by “and”; a condition that tells them apart may be missing. Identical values can stand only once. Records with an inconclusive call do not appear. Values without a mark were called inactive. Activity calls are given as the source filed them. Calls come from the whole dose curve; as a rule, active = well fitted curve in the direction sought with a large enough effect; inconclusive = small, poorly fitted or top-dose-only effect, or another doubt; inactive = no such curve, though single readings can be large; an effect the other way counts as inactive or inconclusive.
% is set by controls: 0 for no effect and ±100 for the full control effect.

On to `Nc1ccn([C@@H]2C(F)=C(CO)[C@@H](O)[C@H]2O)c(=O)n1`, for which the max response with CRL-7250 is -25.3%. Moreover, the Potency in the assay on HEK293 is 920 nM (active) and 933 nM (active); with HaCat, 18.4 µM (active); in the assay with KB-3-1, 9.2 µM (active); in the assay with NIH3T3 [1], 4.61 µM (active) and 3.71 µM (active). For the same compound, the Potency entry in the assay with C33A is “inactive”.

As for `CC(=O)O[C@H]1[C@H](Oc2ccccc2COC(=O)C2(O)C=CCCC2=O)O[C@H](CO)[C@@H](O)[C@@H]1O` (some centres undefined), the max response in the assay with CRL-7250 is 3.12%; in the assay on HaCat, 3.69%; in the assay with KB-3-1 it was 6.43%; with NIH3T3 [1], 0.519%. Moreover, the compound was classed as inactive in the assay on HEK293. Moreover, the Potency entry in the assay on HEK293T and in the assay on C33A was “inactive” throughout.

In the case of `OCC1OC(Oc2cc(O)c3c(c2)OC(c2ccc(O)cc2)C(O)C3)C(O)C1O` (centres undefined), the max response in the assay with CRL-7250 was -1.28%; with HaCat it was -8.75%; in the assay with KB-3-1, 9.04%; in the assay on NIH3T3 [1] it was 2.06%. For the same compound, the outcome in the assay on HEK293 was inactive. Besides, the Potency entry with HEK293T and in the assay with C33A was “inactive” each time.

Regarding `C[C@@H]1C[C@H]2[C@@H]3CCC4=CC(=O)C=C[C@]4(C)[C@@]3(F)[C@@H](O)C[C@]2(C)[C@@]1(O)C(=O)COP(=O)(O)O`, the max response in the assay on CRL-7250 was -4.68%; with HEK293 it was 4.74%; in the assay on KB-3-1, 13.8%. Besides, in the assay on KB-3-1, the compound was classed as inactive. For the same compound, in the assay on C33A, the Potency entry is “inactive”.

Turning to `C/C=C(/C)C(=O)O[C@H]1C=C(C)C[C@H](OC(=O)c2ccc(O)cc2)C2[C@](O)(C(C)C)CC[C@@]21C` (some centres undefined), the max response was -4.39% in the assay on CRL-7250, -13.2% in the assay on HaCat and -3.12% in the assay with NIH3T3 [1]. In addition, the result in the assay on HEK293 and in the assay on KB-3-1 was inactive. The Potency result in the assay with HEK293T and with C33A was “inactive” each time.

Consider `C=C1C(=O)O[C@H]2[C@H]1[C@@H](OC(=O)C(C)CO)C[C@@]1(C)[C@H](O)CCC(=O)[C@H]21` (some centres undefined), for which the max response is -10.3% in the assay with CRL-7250, -8.77% with HaCat and -0.0339% in the assay with NIH3T3 [1]. In addition, the compound was called inactive in the assay with HEK293 and in the assay on KB-3-1. Also, the Potency result in the assay on HEK293T and in the assay on C33A was “inactive” each time.

For the compound `CON(C)C(=O)N1N=C(c2cc(F)ccc2F)S[C@@]1(CCCN)c1ccccc1`, the max response with CRL-7250 is -53.9% and -40.4%; in the assay with NIH3T3 [1] it was -29.1%. The Potency in the assay with HEK293 is 4.6 nM (active); in the assay on KB-3-1 it was 0.0082 µM (active). In the assay with C33A, the Potency entry is “inactive”.

`CCc1nc(C(N)=O)c(Nc2ccc(N3CCC(N4CCN(C)CC4)CC3)c(OC)c2)nc1NC1CCOCC1`: the Potency with CRL-7250 was 5.24 µM (active); in the assay on HEK293, 1.61 µM (active) and 1.32 µM (active); in the assay on HaCat, 2.55 µM (active); in the assay with NIH3T3 [1] it was 1.01 µM (active) and 831 nM (active).

As to `CC1CCC(=O)CC(O)C(O)CC(=O)O1` (centres undefined), the max response with CRL-7250 was -5.97%; in the assay with HaCat, 4.62%; in the assay on KB-3-1, 5.19%. Besides, the compound was classed as inactive with HEK293 and with NIH3T3 [1]. Further, the Potency entry with HEK293T and in the assay on C33A was “inactive” in each case.

Turning to `CN1Cc2c(N)cccc2C(c2ccccc2)C1` (centres undefined), the max response in the assay on CRL-7250 was -1.42%; in the assay on HEK293 it was 3.6%; in the assay on HaCat, -17.5%; in the assay on KB-3-1 it was -2.79%. For the same compound, the call with NIH3T3 [1], with MCC-13, in the assay with MCC-26, in the assay with MKL-1, with MKL-2 and in the assay on UISO was inactive. In the assay on WaGa, the result was inactive. The Potency result in the assay with C33A was “inactive”.

On to `CCOc1c2c(c(OCC)c3ccccc13)C(=O)N(c1ccc(CC(=O)NS(=O)(=O)c3ccccc3)cc1)C2`, for which the max response in the assay on CRL-7250 was -1.51%; in the assay with HaCat, -7.44%; in the assay on KB-3-1, 1.17%; in the assay on NIH3T3 [1], 3.33%. Also, the outcome with HEK293 was inactive. Moreover, the Potency entry in the assay with HEK293T and in the assay with C33A was “inactive” each time.

In the case of `N#Cc1ccc2[nH]c(O)c(-c3ccc(CN4CCOCC4)cn3)c2c1`, the max response is -0.745% with HEK293, -0.0847% in the assay with HaCat and -16.6% in the assay with NIH3T3 [1]. Further, the compound was called inactive with HEK293, in the assay on NIH3T3 [1] and with NIH3T3 [2]. Moreover, the Potency result with HEK293T and with C33A was “inactive” in each case.

Turning to `CC(=O)O[C@H](C[C@@H](C)[C@H]1C(=O)[C@H](O)[C@@]2(C)[C@@H]3CCC4C(C)(C)[C@@H](O[C@@H]5OC[C@H](O)[C@H](O)[C@H]5O)CC[C@@]45C[C@@]35CC[C@]12C)[C@@H]1OC1(C)C` (some centres undefined), the max response is 0.817% in the assay with CRL-7250 and 2.98% with HaCat. For the same compound, the result with HEK293, in the assay on KB-3-1 and with NIH3T3 [1] was inactive. Further, the Potency entry in the assay with HEK293T and with C33A was “inactive” throughout.
